Data as given in PubChem BioAssay (NCI).
About 83,000 compounds went through this panel and 20% of them were active in at least one assay; those are over-represented in the sample as a whole.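 Testing used 96-well plates and a 48-hour single-concentration exposure. Example: -40 means 40% of the starting cells died.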 Values without a mark were called inactive. The source made the active and inactive calls. Rule for the calls: active = growth percent below 10; inactive = the rest.

System: HOP-62 NSCLC
Assay: NCI-60 one-dose screen, 48 h (100 = growth as untreated, 0 = no growth, -100 = all killed)
Conditions: 10 µM unless noted

In order of rising growth:
1. CCC1=C[C@@H]2CN(C1)Cc1c([nH]c3ccccc13)[C@@](C(=O)OC)(c1cc3c(cc1OC)N(C)[C@H]1[C@@](O)(C(=O)OC)[C@H](OC(C)=O)[C@]4(CC)[C@@H]5C[C@@H]5CN5CC[C@]31[C@@H]54)C2  17.4%
2. CN(C)c1ccc(/C=C/c2ccnc3c(O)cccc23)cc1  20.3%
3. O=c1c(-c2nc3ccccc3[nH]2)cc2ccccc2n1Cc1cn(Cc2ccc(F)cc2)nn1  21.4%
4. COc1cc(/C=C/C(=O)c2c(C)nc3ccccc3c2/C=C/c2ccccc2)cc(OC)c1OC  22.2%
5. Oc1[nH]c2ccccc2c1N=Nc1nnc2n1N=C(c1ccccc1)CS2  46.1%
6. COc1ccc(C2C3=C(COC3=O)N(CCO)c3cc4c(cc32)CCC4)cc1 (stereo not drawn)  51.5%
7. CCN1C(=O)N(CC)C2Nn3c(s/c(=C4\C(=O)N(C(C)C)c5ccccc54)c3=O)=NC21 (stereo not drawn)  51.8%
8. COc1cc(-c2c3c(cn2S(=O)(=O)c2ccccc2)-c2nc(N)sc2CC3)cc(OC)c1OC  53.5%
9. O=S1(=O)N(Cc2ccccc2)[C@@H](Cc2ccccc2)C2O[C@H]2[C@H](Cc2ccccc2)N1Cc1ccccc1 (stereo partly drawn)  53.6%
10. CC1(C)CC2(C)OC2C2(C1)N=NC(=Nc1ccccc1)O2 (stereo not drawn)  60.9%
11. C=CCN1C(=O)/C(=c2\sc3n(c2=O)NC2C(N=3)N(CC)C(=O)N2CC)c2ccccc21 (stereo not drawn)  62.7%
12. COc1cc(/C=C2\CN(C)C/C(=C\c3cc(CN4CCCC4)c(O)c(OC)c3)C2=O)cc(CN2CCCC2)c1O  82%
13. CCCCNc1nc(NC(C)(C)C)nc(NC(C)(C)C)n1  84.1%
14. Nc1ccc(-c2nn3c(CCC(=O)c4nc5ncccc5[nH]4)nnc3s2)c(O)c1  85.7%
15. Cc1c(C(=O)OCCO)cc(-c2ccc(Cl)cc2)n1-c1ccc(Cl)cc1Cl  89.2%
16. Cc1ccc2cccc(Oc3ccc(Nc4ncnc5onc(-c6ccccc6)c45)cc3)c2n1  90.4%
17. COc1ccc(OC)c(NC(=O)/C(C#N)=C/c2ccco2)c1  90.8%
18. CC1CCCCN1CCCNC(=O)c1ccc2c(c1)sc1nc(-c3ccc(F)cc3)cn12 (stereo not drawn)  90.9%
19. FC(F)(F)c1cccc(CNC2CCN(CCc3ccccc3)CC2)c1  91.1%
20. Clc1ccc(COc2ccc(Nc3ncnc4onc(-c5ccccc5)c34)cc2)cc1  91.2%
21. CCOC(=O)CSc1c(-c2ccccc2)c2cc(Cl)ccc2[nH]c1=O  94.5%
22. COc1ccc(CCN2C(=O)/C(=C/c3ccc(C4Oc5ccccc5C5CC(c6cccc(OC)c6)=NN54)cc3)SC2=S)cc1 (stereo not drawn)  100%
23. NC1C(N)C(N)C1N (stereo not drawn)  104%
24. O=NN(C(=O)NC1CCC(C(=O)O)CC1)C1CCC(C(=O)O)CC1 (stereo not drawn)  104%
25. Nc1no[n+]([O-])c1-c1nnc2c(n1)-c1ccccc1C2=O  104%
26. COc1ccc(C2=NN(/C=C3\SC(=O)NC3=Nc3ccc(F)cc3)C(c3ccc(F)cc3)C2)cc1 (stereo not drawn)  105%
27. O=NN(Cc1cccnc1)C(=O)NC1CCCCC1  107%
28. CCCc1c(C)c2sc(=O)[nH]c2[nH]c1=O  107%
29. CC(C)[C@H](NC(=O)Cn1cc(C(=O)O)nn1)C(=O)O  108%
30. NC(=O)CSc1nc(-c2ccc(F)cc2)cc(-c2ccco2)n1  108%
31. O=C(O)CCCN1C(=O)C2C3CCC(C3)C2C1=O (stereo not drawn)  109%
32. Nc1cccc(Nc2cc(S(=O)(=O)O)c(N)c3c2C(=O)c2ccccc2C3=O)c1  114%
33. O=C1/C(=C/c2ccc(O)cc2)COc2ccc(O)cc21  114%

`CCOc1ccc2c(c1)CN(Cc1ccc(Cl)cc1)CO2` was tested, and the growth was -7.93% (active).
`CCN(CC)CCCNc1ccnc2cc3ccccc3cc12` was tested, and the growth was -9.44% (active).
`COc1cc(/C=C2\CN(S(=O)(=O)c3ccccc3)C/C(=C\c3cc(CN4CCCC4)c(O)c(OC)c3)C2=O)cc(CN2CCCC2)c1O` was tested, and the growth was -4.65% (active).
In the case of `COc1ccc(-c2nc(N3CCN(C(=O)C4CCCCC4)CC3)c3c4c(sc3n2)CCCC4)cc1`, the growth is reported as -84.5% (active).
For `O=c1oc2ccc(Br)cc2c(=O)n1-c1ccc(Cl)cc1F`, the growth was 2.2% (active).
`O=c1oc2ccc(F)cc2c(=O)n1-c1ccc(Cl)cc1F` was tested, and the growth was -5.38% (active).

System: NCI-H460 lung
Assay: as above
Conditions: 10 µM unless noted

In order of falling growth:
1. O=C(O)CCCN1C(=O)C2C3CCC(C3)C2C1=O (stereo not drawn)  116%
2. NC1C(N)C(N)C1N (stereo not drawn)  113%
3. NC(=O)CSc1nc(-c2ccc(F)cc2)cc(-c2ccco2)n1  110%
4. O=NN(Cc1cccnc1)C(=O)NC1CCCCC1  109%
5. Nc1cccc(Nc2cc(S(=O)(=O)O)c(N)c3c2C(=O)c2ccccc2C3=O)c1  108%
6. O=NN(C(=O)NC1CCC(C(=O)O)CC1)C1CCC(C(=O)O)CC1 (stereo not drawn)  107%
7. CCCc1c(C)c2sc(=O)[nH]c2[nH]c1=O  107%
8. COc1ccc(OC)c(NC(=O)/C(C#N)=C/c2ccco2)c1  107%
9. CC(C)[C@H](NC(=O)Cn1cc(C(=O)O)nn1)C(=O)O  106%
10. O=C1/C(=C/c2ccc(O)cc2)COc2ccc(O)cc21  105%
11. CC1CCCCN1CCCNC(=O)c1ccc2c(c1)sc1nc(-c3ccc(F)cc3)cn12 (stereo not drawn)  102%
12. COc1ccc(CCN2C(=O)/C(=C/c3ccc(C4Oc5ccccc5C5CC(c6cccc(OC)c6)=NN54)cc3)SC2=S)cc1 (stereo not drawn)  101%
13. CCOC(=O)CSc1c(-c2ccccc2)c2cc(Cl)ccc2[nH]c1=O  101%
14. COc1ccc(C2=NN(/C=C3\SC(=O)NC3=Nc3ccc(F)cc3)C(c3ccc(F)cc3)C2)cc1 (stereo not drawn)  101%
15. Nc1ccc(-c2nn3c(CCC(=O)c4nc5ncccc5[nH]4)nnc3s2)c(O)c1  93.4%
16. Oc1[nH]c2ccccc2c1N=Nc1nnc2n1N=C(c1ccccc1)CS2  83.3%
17. CCCCNc1nc(NC(C)(C)C)nc(NC(C)(C)C)n1  82.5%
18. CC1(C)CC2(C)OC2C2(C1)N=NC(=Nc1ccccc1)O2 (stereo not drawn)  79.5%
19. Cc1ccc2cccc(Oc3ccc(Nc4ncnc5onc(-c6ccccc6)c45)cc3)c2n1  73.5%
20. Nc1no[n+]([O-])c1-c1nnc2c(n1)-c1ccccc1C2=O  65.8%
21. Clc1ccc(COc2ccc(Nc3ncnc4onc(-c5ccccc5)c34)cc2)cc1  61%
22. FC(F)(F)c1cccc(CNC2CCN(CCc3ccccc3)CC2)c1  59.8%
23. CCN(CC)CCCNc1ccnc2cc3ccccc3cc12  45.5%
24. CCOc1ccc2c(c1)CN(Cc1ccc(Cl)cc1)CO2  40.1%
25. Cc1c(C(=O)OCCO)cc(-c2ccc(Cl)cc2)n1-c1ccc(Cl)cc1Cl  37.7%
26. COc1cc(/C=C2\CN(C)C/C(=C\c3cc(CN4CCCC4)c(O)c(OC)c3)C2=O)cc(CN2CCCC2)c1O  34.1%
27. COc1ccc(C2C3=C(COC3=O)N(CCO)c3cc4c(cc32)CCC4)cc1 (stereo not drawn)  25.9%
28. CCN1C(=O)N(CC)C2Nn3c(s/c(=C4\C(=O)N(C(C)C)c5ccccc54)c3=O)=NC21 (stereo not drawn)  21.3%
29. C=CCN1C(=O)/C(=c2\sc3n(c2=O)NC2C(N=3)N(CC)C(=O)N2CC)c2ccccc21 (stereo not drawn)  15%

For `COc1cc(-c2c3c(cn2S(=O)(=O)c2ccccc2)-c2nc(N)sc2CC3)cc(OC)c1OC`, the growth was 6.37% (active).
With `CCC1=C[C@@H]2CN(C1)Cc1c([nH]c3ccccc13)[C@@](C(=O)OC)(c1cc3c(cc1OC)N(C)[C@H]1[C@@](O)(C(=O)OC)[C@H](OC(C)=O)[C@]4(CC)[C@@H]5C[C@@H]5CN5CC[C@]31[C@@H]54)C2` the growth was 0.48% (active).
In the case of `CN(C)c1ccc(/C=C/c2ccnc3c(O)cccc23)cc1`, the growth is reported as 0.902% (active).
In the case of `O=S1(=O)N(Cc2ccccc2)[C@@H](Cc2ccccc2)C2O[C@H]2[C@H](Cc2ccccc2)N1Cc1ccccc1` (stereo partly drawn), the growth is reported as 9.31% (active).
For `COc1cc(/C=C2\CN(S(=O)(=O)c3ccccc3)C/C(=C\c3cc(CN4CCCC4)c(O)c(OC)c3)C2=O)cc(CN2CCCC2)c1O`, the growth was -30.7% (active).
For `COc1ccc(-c2nc(N3CCN(C(=O)C4CCCCC4)CC3)c3c4c(sc3n2)CCCC4)cc1`, the growth was -32.8% (active).
With `O=c1oc2ccc(Br)cc2c(=O)n1-c1ccc(Cl)cc1F` the growth was 2.87% (active).
For `COc1cc(/C=C/C(=O)c2c(C)nc3ccccc3c2/C=C/c2ccccc2)cc(OC)c1OC`, the growth was -33.3% (active).
In the case of `O=c1oc2ccc(F)cc2c(=O)n1-c1ccc(Cl)cc1F`, the growth is reported as 3.17% (active).
`O=c1c(-c2nc3ccccc3[nH]2)cc2ccccc2n1Cc1cn(Cc2ccc(F)cc2)nn1` was tested, and the growth was -10.7% (active).
